# Screens as filed in PubChem.
# A selection: hits, their analogues and other compounds. The true share with any hit is near 3.9%.
# BRCA1 expr act: activators of BRCA1 expression | MCF7-BRCA1-FFLuc reporter, luminescence, 48 h; response scale: scaled: vehicle 0%, 10 µM genistein 100% | Potency, µM (highest dose often 46.1 µM), without a hit: top-dose activation, usual class: activators | 380,000 compounds, 1.1% hits; note: nearly all actives have a fitted effect of over 80% in size
#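 Luminescence from a BRCA1-driven firefly luciferase in MCF7 cells was the read-out, taken 15 min after substrate addition following 48 h compound exposure at 37 °C. Data were normalized to a 10 microM genistein control and DMSO vehicle.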
# PLK1 PBD block: PLK1 (human) polo-box domain binding inhibition. P53350. Potency, µM, inactives show max response, negative = inhibition, actives largely listed as inhibitors. AID 720504. 360,000 compounds, 2.8% hits. Plk1 PBD binding of FITC phosphopeptide, fluorescence polarization; note: series mostly up to about 57 µM; % is set by controls: 0 for no effect and ±100 for the full control effect; nearly all actives have a fitted effect of over 65% in size
# Tb PFK inh-1: inhibitors of T. brucei phosphofructokinase; 330,000 compounds, 0.17% hits; Potency, µM (highest dose often 57.5 µM), for inactives: at the top dose activity, negative = inhibition, actives largely listed as inhibitors; T. brucei PFK, ADP-Glo luminescence; O15648;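 note: 0% = uninhibited 1x PFK enzyme wells and -100% = no-enzyme wells; nearly all actives have a fitted effect of over 60% in size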
# Target sequence (O15648 whole entry, looked up): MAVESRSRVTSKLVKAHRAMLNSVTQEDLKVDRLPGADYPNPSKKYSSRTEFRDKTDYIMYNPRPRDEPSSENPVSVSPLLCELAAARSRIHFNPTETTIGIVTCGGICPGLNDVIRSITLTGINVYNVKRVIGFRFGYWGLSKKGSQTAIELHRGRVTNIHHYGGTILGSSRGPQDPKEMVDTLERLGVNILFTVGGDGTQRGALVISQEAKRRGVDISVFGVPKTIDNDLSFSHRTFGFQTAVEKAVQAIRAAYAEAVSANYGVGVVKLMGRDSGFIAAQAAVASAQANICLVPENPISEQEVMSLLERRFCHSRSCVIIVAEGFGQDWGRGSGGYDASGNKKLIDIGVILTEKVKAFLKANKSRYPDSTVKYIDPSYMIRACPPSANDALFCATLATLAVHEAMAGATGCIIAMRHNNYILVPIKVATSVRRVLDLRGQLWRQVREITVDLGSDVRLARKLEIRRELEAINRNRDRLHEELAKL
#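 PFK 1.25 nM, F6P 0.5 mM, ATP 0.1 mM, 0.1 M TEA pH 8.0, 5 mM MgCl2, 0.01% Tween20, 0.1% BSA; 45 min RT. ADP-Glo readout. qHTS titration up to 57 uM; curves fitted, compounds curve-classed.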
# VDR inhibitor: blocks the human vitamin D receptor; P11473; VDR-SRC2-3 peptide fluorescence polarization, 2 h; Potency, µM, inactives show max response, negative = inhibition, hits mostly inhibitors; 400,000 compounds, 0.93% hits; AID 504847; note: % is set by controls: 0 for no effect and ±100 for the full control effect
#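 Two reagent solutions held at 4 deg C in the dark were dispensed, compounds pinned at 23 nl, and the mixture incubated 2 h at room temperature. Read-out: fluorescence polarization of VDR–SRC2-3 peptide binding.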
# Tb PFK KinaseGlo: Tb phosphofructokinase inhibition, orthogonal luminescence | Potency, µM (highest dose often 57.5 µM), for inactives: at the highest dose inhibition | shares compounds with Tb PFK inh-1 | Tb PFK enzyme, ATP depletion, Kinase-Glo Plus luminescence | 1,100 compounds, 47% hits | AID 504636; calls by dose curve; note: nearly all actives have a fitted effect of over 60% in size
# Tb PFK inh-2: T. brucei PFK enzyme inhibition, hit validation. shares compounds with Tb PFK inh-1. purified T. brucei PFK, ADP-Glo luminescence, 45 min. 1,100 compounds, 41% hits. Potency, µM (titrated, usually from 57.5 µM), without a hit: top-dose activity change, negative = inhibition, hits mostly inhibitors;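 note: plate controls were full PFK enzyme control for no effect and no enzyme control for full effect; nearly all actives have a fitted effect of over 60% in size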
# Starred values were filed as active, the others as inactive; ? = inconclusive; . = no result given; ! = repeats disagree. Unless noted, calls come from the whole dose curve; as a rule, active = well fitted curve in the direction sought with a large enough effect; inconclusive = small, poorly fitted or top-dose-only effect, or another doubt; inactive = no such curve, though single readings can be large; an effect the other way counts as inactive or inconclusive. Potency is the fitted concentration of half-maximal effect.
SMILES,BRCA1 expr act,PLK1 PBD block,Tb PFK inh-1,VDR inhibitor,Tb PFK KinaseGlo,Tb PFK inh-2
CCN1C(=O)N/C(=C/c2ccc(C)o2)C1=O,1%,-1%,13µM*,89µM*,?,?
CCSc1nnc(NC(=O)COc2ccc3ccccc3c2)s1,-1%,-3%,?,2%,-33%,?
Clc1ccc(Cn2ncc3c(N4CCCC4)ncnc32)cc1,-9%,-6%,?,10%,?,?
O=C(COC(=O)c1cccc(S(=O)(=O)N2CCc3ccccc3C2)c1)NCc1ccco1,18%,-8%,11µM*,-2%,11%,?
O=S(=O)(O)c1cc(OS(=O)(=O)c2ccccc2)cc2ccccc12,4%,-13%,24µM*,1%,?,?
CCOc1ccc2c(c1)c(C(C)=O)c(C)n2Cc1ccco1,0%,-5%,-1%,-2%,.,.
CCN1C[C@@]2(COC)[C@H]3[C@@H](OC)[C@H]4C1[C@@]3([C@H](OC)C[C@@H]2O)[C@H]1C[C@@]2(O)[C@@H](OC(=O)c3ccccc3)[C@@H]1[C@@]4(OC(C)=O)[C@H](O)[C@@H]2OC,.,.,.,1%,.,.
Cc1nn(-c2ccncc2)c2c1C(=O)CC(C)(C)C2Br (centres undefined),3%,-11%,.,?,.,.
O=C(NCc1cccc(Cl)c1)c1ccc2c(c1)OCO2,1%,-8%,?,-12%,24µM*,30µM*
CC1CC2CC(=O)C3CCCN4CCCC2[C@]34C1 (some centres undefined),.,.,.,3%,.,.
O=C(Nc1ccc(Cl)c(Cl)c1)O/N=C/c1ccncc1,-42%,?,8.5µM*,7%,?,?
CN1CCN(P(=O)(c2ccccc2)c2nc3ccccc3s2)CC1 (centres undefined),-3%,?,0%,-9%,.,.
CC(C(=O)c1ccccc1)N1C(=O)c2ccccc2C1=O (centres undefined),-2%,-6%,0%,-5%,.,.
CCn1c2ccccc2c2cc(NC(=O)CSc3nnc(C4CC4)n3Cc3ccco3)ccc21,-53%,-21%,?,-13%,?,-28%
CCOc1ccc(CN(CCc2ccc3c(c2)OCO3)Cc2cc(OC)ccc2O)cc1,.,.,.,4%,.,.
O=C1C2C3CCC(C3)C2C(=O)N1c1ccc(OS(=O)(=O)c2ccccc2)cc1 (centres undefined),?,-4%,4%,9%,.,.
N#CCn1c(CCl)nc2ccccc2c1=O,-10%,?,-1%,-23%,.,.
CCN1CCN(C(=S)c2ccc(Br)cc2)CC1,-38%,8.4µM*,?,?,11µM*,27µM*
Clc1cccc(N2CCNCC2)c1,24%,-9%,-17%,-9%,.,.
O=c1c2cc(F)ccc2sn1-c1ccc(F)cc1,11%,3.4µM*,7.6µM*,18µM*,?,?
CN1C[C@@H](CO)C=C2c3cccc4[nH]cc(c34)CC21 (some centres undefined),.,.,.,-12%,.,.
O=S1OCC2C(CO1)C1(Cl)C(Cl)=C(Cl)C2(Cl)C1(Cl)Cl (centres undefined),.,.,.,-1%,.,.
Cc1nc2cc([N+](=O)[O-])ccc2c(=O)n1-c1ccccc1[N+](=O)[O-],-30%,-8%,-3%,2%,.,.
CCN(CC)C(=O)c1ccc(NC(=O)c2cccc(S(=O)(=O)N3CCN(C)CC3)c2)cc1,-17%,1%,-1%,-13%,.,.
Cc1ccc(C(=O)OCC(=O)c2ccc(CC(=O)N3CCOCC3)s2)c(C)c1,5%,-21%,?,-8%,?,?
SMILES,BRCA1 expr act,PLK1 PBD block,Tb PFK inh-1,VDR inhibitor,Tb PFK KinaseGlo,Tb PFK inh-2
CC(=O)c1ccc(S(=O)(=O)N2CCN(CC(=O)Nc3ccc(Cl)c([N+](=O)[O-])c3)CC2)cc1,-4%,0%,13µM*,-1%,?,?
O=[N+]([O-])c1cccc(NP(=O)(Oc2ccccc2)Oc2ccccc2)c1,-11%,-4%,-3%,-7%,.,.
CCN1C(=O)C(=C/C=C/c2ccco2)C(=O)N(CC)C1=S,-32%,?,-3%,85%,.,.
Cc1ccc(C)c(-n2sc3ccc(F)cc3c2=O)c1,-10%,2.1µM*,3µM*,20µM*,19µM*,17µM*
C=CC1CN2CCC1CC2C(OC(=O)OCC)c1ccnc2ccc(OC)cc12 (centres undefined),.,.,.,-1%,.,.
CC(c1cccs1)N(Cc1ccco1)C(=O)Nc1ccc(Cl)c(Cl)c1 (centres undefined),-49%,2%,?,-4%,10%,-2%
Cc1ccc(-c2nc3c(c(SCC(=O)Nc4cccc(C(=O)O)c4)n2)Cc2cccc(C)c2O3)cc1,75%,.,1.7µM*,6%,1.1µM*,?
CN1CN(c2cccc([N+](=O)[O-])c2)CN=C1N[N+](=O)[O-],4%,-12%,27µM*,3%,?,?
O=C(Nc1cccc(C(F)(F)F)c1)Oc1ccccc1N1CCOCC1,-15%,?,1%,-20%,.,.
Nc1c2c(nc3ccccc13)CCN(Cc1ccccc1)C2,3%,?,-1%,-3%,.,.
NCCc1ccc(S(N)(=O)=O)cc1,-7%,-8%,-2%,-1%,.,.
Cc1c(NC(=O)c2ccc(Cl)c([N+](=O)[O-])c2)cccc1-n1cnnn1,-38%,-3%,?,3%,?,?
Oc1ccc(C2CNCc3sccc32)cc1O (centres undefined),4%,-10%,?,13µM*!,?,?
CC1CCN(S(=O)(=O)c2ccc3c(c2)CCC(=O)N3CC(=O)Nc2cccc(C#N)c2)CC1,.,.,9.5µM*,18%,6µM*,12µM*
O=S(=O)(Nc1cc(S(=O)(=O)N2CCOCC2)ccc1O)c1ccc2c(c1)OCCCO2,-2%,4.7µM*,?,25µM*,12µM*,15µM*
Cc1ccc(C(=O)Nc2cccc([N+](=O)[O-])c2)cc1S(=O)(=O)Nc1cccc(C(=O)O)c1,-4%,15µM*,19µM*,-25%,7.6µM*,19µM*
CC(NCc1ccc(Cl)c(Cl)c1)C(O)c1ccccc1 (centres undefined),-1%,-6%,?,-5%,12µM*,24µM*
O=[N+]([O-])c1ccc2c(c1)Cc1cc(O)ccc1-2,26%,-4%,.,-8%,.,.
CC(C)[C@@H]1CN[C@H](C(=O)O)[C@@H]1CC(=O)O,.,.,.,-6%,.,.
N#Cc1sc(NCc2ccccn2)nc1Cl,-7%,3%,?,-17%,?,?
COc1cc(C(=S)N2CCN(c3ccccc3Cl)CC2)cc(O)c1O,-17%,17µM*,?,?,?,?
CCN(CC)C(=S)Nc1ccc(Cl)c(Cl)c1,-16%,-11%,?,?,14%,-1%
O=C(Nc1cccc(-c2nnn(CC(=O)N3CCc4ccccc4C3)n2)c1)C1CCC1,-2%,-4%,24µM*,5%,13µM*,?
CCN(CC)c1ccccc1,-5%,-1%,5%,-15%,.,.
Cc1c(Br)c([N+](=O)[O-])nn1CC(=O)Nc1ccc(C(N)=O)cc1,1%,-5%,19µM*,-12%,13µM*,27µM*
